About 83,000 compounds went through this panel and 20% of them were active in at least one assay; those are over-represented in the sample as a whole.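 Testing used 96-well plates and a 48-hour single-concentration exposure. Example: -40 means 40% of the starting cells died.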 Values without a mark were called inactive. Calls of active or inactive are those of the source.

The subject of this test is HOP-92 NSCLC. The test is described as follows: NCI-60 one-dose screen, 48 h (100 = growth as untreated, 0 = no growth, -100 = all killed). The settings on record: 10 µM unless noted. The method, then:
Growth inhibition of the HOP-92 human Non-Small Cell Lung tumor cell line is measured as a screen for anti-cancer activity. Cells are grown in 96 well plates and exposed to the test compound for 48 hours. Compounds are tested at a single concentration, which is 10^-5 M for most compounds. The reported endpoint is percent growth (GI% or GIPRCNT), where numbers from 0 - 100% represent growth inhibition, and numbers from -100% - 0 represent cell death. For example, a value of 40 represents 60% growth inhibition. A value of 0 means no net growth occurred over the course of the experiment. A value of -40 indicates 40% of cells at the beginning of the experiment died by the end of the experiment. A value of -100 means all cells are dead at the end of the experiment.
NCI-60 Human Tumor Cell Lines Screen was performed using the standard one-dose NCI protocol, which is described in more detail at https://dtp.cancer.gov/discovery_development/nci-60/default.htm.
Compounds with GIPRCNT values below 10 were considered active. Activity score was based on GIPRCNT using the following formula: […]
Score is 0 for GIPRCNT values of 100 or above, 50 for GIPRCNT values of 0, and 100 for GIPRCNT values of -100.
Take `CC1OC(O[C@@H]2[C@H](O)C(CO)OC(O[C@H]3COC(O[C@H]4CC[C@]5(C)[C@H]6CC[C@]78OC[C@@]9(CC[C@](C)(C=O)C[C@H]97)C(=O)C[C@@]8(C)[C@]6(C)CC[C@H]5C4(C)C)[C@@H](O)[C@@H]3O)[C@H]2OC2OC[C@@H](O)[C@@H](O)[C@@H]2O)[C@@H](O)[C@@H](O)[C@H]1O` (stereo not given in full): the growth is 79.5%.

`CCCC(=O)NC(c1cccnc1)c1ccc2c(C)ccnc2c1O` (stereo not given): the growth was 47.2%.

Consider `COc1cc2c3c(n(CCCNC4CCC4)c(=O)c2cc1OC)-c1cc2c(cc1C3=O)OCO2`, for which the growth is 87.9%.

`CC(C)=CCC[C@](C)(O)[C@H]1CC[C@]2(C)[C@@H]1CC[C@@H]1[C@@]3(C)CCC(NC(=O)c4ccccc4C(=O)O)C(C)(C)[C@@H]3CC[C@]12C` (stereo not given in full): the growth is 75.6%.

As for `Cc1cc(O)c(=O)cc2c1C[C@H]1CC(C)(C)/C=C/C[C@]3(C)Oc4cc(=O)c(O)cc(C)c4C[C@H]3C[C@H](O)[C@@]1(C)O2`, the growth was -16.1% (active).

For `CN1CCN(c2ccc3c(C(N)=O)c(NC(=O)c4ccc(C(C)(C)C)cc4)sc3c2)CC1`, the growth is 79%.

Regarding `C=C(C)C(=O)O[C@H]1C[C@@]2(C)OC(=CC2=O)/C(C)=C\[C@H]2OC(=O)C(=C)[C@H]12`, the growth is -22% (active).

Take `CCOC(=O)c1c(NC(=O)c2ccc(F)cc2F)sc2c1CCC(=O)C2`: the growth is 107%.

Regarding `COc1cc2oc(-c3cccc(NC(=O)c4cc(NC(=O)[C@H](C)NC(=O)OC(C)(C)C)ccc4C)c3)cc(=O)c2c(OC)c1OC`, the growth was -0.546% (active).

Turning to `COc1ccc([C@H]2[C@H](O)C(=O)N2c2cc(OC)c(OC)c(OC)c2)cc1`, the growth is -4.93% (active).

For `COc1ccc2c(c1)c(-c1nnc(N)nc1-c1cn(C)c3ccccc13)cn2C`, the growth was 97.9%.

On to `Cn1cc(-c2nn3cc(-c4ccncc4)nc3s2)c2cc(Cl)ccc21`, for which the growth is 0.128% (active).

With `CC(=O)Nc1cccc(-n2cnc3cc(-c4ccc(O)cc4)ccc32)c1`, the growth was 49.5%.

For the compound `COc1ccc(-c2cc(-c3cccc4ccccc34)n3c(n2)nc2ccccc23)cc1OC`, the growth was 11.5%.

Turning to `C#C[C@]1(O)CC[C@H]2[C@@H]3CC=C4c5sc(-c6cccc(F)c6)nc5CC[C@]4(C)[C@H]3CC[C@@]21C`, the growth is 113%.

In the case of `COc1cc2c3c(n(CCCN4CCCCC4)c(=O)c2cc1OC)-c1cc2c(cc1C3=O)OCO2`, the growth was -77.4% (active).

Consider `O=C1CSC(=O)N1Cc1cc2ccccc2nc1Cl`, for which the growth is 94.5%.

Turning to `Cc1nn(-c2ccc(Cl)cc2)c(C)c1N=Nc1ccc2oc(=O)ccc2c1`, the growth was 76.8%.

For `NCCN1CCN(c2nc(-c3ccccc3)nc3nc(-c4ccccc4)oc23)CC1`, the growth was 58.9%.

With `CCN1C(=O)N(CC)C2SC(N/N=C/c3ccc(F)cc3)=NC21` (stereo not given), the growth was -0.0922% (active).

Regarding `COc1ccc([C@H]2c3[nH]c4ccccc4c3C[C@@H]3C(=O)N(C4CCN(Cc5ccccc5)CC4)CC(=O)N23)c(OC)c1`, the growth is 68%.

As for `CCN1C(=O)N(CC)C2SC(N/N=C/C=C/c3ccccc3OC)=NC21` (stereo not given), the growth was 39.1%.

`CN1C(=O)N(C)C2C1NN=c1s/c(=C\c3ccccn3)c(=O)n12` (stereo not given): the growth was 96.6%.

`CN1CCN(Cc2ccc(NC(=O)c3cncc(C#Cc4[nH]nc5ncncc45)c3)cc2C(F)(F)F)CC1`: the growth is -16% (active).

For `CC(=O)NC(C)(C)C(=O)N[C@@H](C)C(=O)NC(C)(C)C(=O)N[C@@H](C)C(=O)NC(C)(C)C(=O)N[C@@H](C)C(=O)N[C@@H](CCC(N)=O)C(=O)NC(C)(C)C(=O)N[C@H](C(=O)NC(C)(C)C(=O)NCC(=O)N[C@@H](CC(C)C)C(=O)NC(C)(C)C(=O)N1CCC[C@H]1C(=O)N[C@H](C(=O)NC(C)(C)C(=O)NC(C)(C)C(=O)N[C@@H](CCC(N)=O)C(=O)N[C@@H](CCC(N)=O)C(=O)N[C@H](CO)CC1CCCCC1)C(C)C)C(C)C`, the growth is -13.3% [5 µM] (active).

For `COc1ccc(OC)c([C@H]2c3[nH]c4ccccc4c3C[C@H]3C(=O)N(CCCCCCC(=O)NO)CC(=O)N23)c1`, the growth is 82%.

On to `CCN(CC)c1ccc2cc(C(=O)NCCOCCOCCOCCn3cc(CCC(=O)Nc4ccc(C(=O)c5ccc(NC(=O)OC(C)(C)C)cc5)cc4)nn3)c(=O)oc2c1`, for which the growth is 85.7%.

As to `CN(c1ccc(Cl)cc1)S(=O)(=O)c1ccc(-c2cnc(C3CC3)o2)cc1`, the growth is 63.9%.

On to `O=C(COc1cccc2cccnc12)Nc1ccc(C(=O)/C=C/c2ccc(Cl)cc2)cc1`, for which the growth is 108%.

Turning to `COc1ccc(-c2nn(-c3ccccc3)cc2/C=C/C(=O)c2ccc(NC(=O)CCCCCCC(=O)NO)cc2)cc1`, the growth was 125%.

As to `CCN1C(=O)N(CC)C2SC(N/N=C/c3ccc(OC)cc3)=NC21` (stereo not given), the growth was 36.4%.

Consider `CC(C)c1nn(-c2ccccc2)c(N2CCCCC2)c1/C=N/NC(N)=S`, for which the growth was 64.6%.

Consider `COc1cc2c3c(n(CCCN4CCC[C@H]4C(N)=O)c(=O)c2cc1OC)-c1cc2c(cc1C3=O)OCO2`, for which the growth was 23.9%.

Consider `CN(C)C(=O)c1ccccc1-n1cnc2ccccc2c1=O`, for which the growth was 117%.

With `CS(=O)(=O)c1nccc(-c2c(-c3ccc(F)c(OCCc4ccc(F)cc4)c3)nc3sccn23)n1`, the growth was -26.3% (active).

For `O=C(O)c1ccc(-n2cc(CNc3ccc(F)cc3)c(-c3ccc(C(F)(F)F)cc3)n2)cc1`, the growth was 78.3%.

With `CC(C)Sc1nc(NC2CC2)c(C#N)c(-c2ccccc2)n1`, the growth was 76.1%.

With `CCN(CC)Cc1c(-c2cccc(OC(F)(F)F)c2)[nH]c2ccc(N3CCCC3)cc2c1=O`, the growth is 86.2%.

Turning to `O=C(NCCCNc1cc(-c2cn(-c3ccccc3)nc2-c2cccc(O)c2)ccn1)Nc1cc(C(F)(F)F)cc(C(F)(F)F)c1`, the growth is 52%.

As for `O=C(CCCCCCN1CC(=O)N2[C@@H](c3ccccc3)c3[nH]c4ccccc4c3C[C@H]2C1=O)NO`, the growth is 57.9%.

The values are drawn from PubChem BioAssay (NCI).
